Screens as filed in PubChem.
TDP1 block: TDP1 (human) enzyme inhibition. Potency, µM (series often up to 130 µM), inactives show at the highest dose activity change, negative = inhibition, most hits filed as inhibitors. hit rate 0.28% among 350,000. AID 485290. recombinant TDP1, AlphaScreen DNA substrate cleavage; further: potency means the concentration at half of the fitted maximal effect; nearly all actives have a fitted effect of over 40% in size
Target sequence (Q9NUW8 whole entry, looked up): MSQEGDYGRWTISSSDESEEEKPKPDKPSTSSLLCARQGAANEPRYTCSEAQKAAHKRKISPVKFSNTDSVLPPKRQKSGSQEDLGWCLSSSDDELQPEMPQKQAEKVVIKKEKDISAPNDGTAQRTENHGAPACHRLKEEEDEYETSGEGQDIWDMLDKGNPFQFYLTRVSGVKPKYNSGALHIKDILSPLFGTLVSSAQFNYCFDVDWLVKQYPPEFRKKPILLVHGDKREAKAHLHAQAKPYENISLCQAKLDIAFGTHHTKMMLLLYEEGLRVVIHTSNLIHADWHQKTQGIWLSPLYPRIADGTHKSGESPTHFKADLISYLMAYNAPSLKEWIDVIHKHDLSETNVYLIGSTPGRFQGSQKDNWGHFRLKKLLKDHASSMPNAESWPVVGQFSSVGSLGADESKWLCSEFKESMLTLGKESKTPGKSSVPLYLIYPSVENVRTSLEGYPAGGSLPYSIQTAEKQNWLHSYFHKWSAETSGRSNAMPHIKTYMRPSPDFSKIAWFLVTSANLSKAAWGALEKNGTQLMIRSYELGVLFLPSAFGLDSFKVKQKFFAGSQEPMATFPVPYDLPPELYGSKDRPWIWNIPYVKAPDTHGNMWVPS
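Recombinant human Tdp1 (E. coli-expressed, 1 nM final) preincubated with compounds 15 min at room temperature, then 5'-biotin/3'-phosphotyrosine-FITC DNA substrate (15 nM final) added for 5 min. AlphaScreen beads (10 ug/ml final) added 10 min; cleavage lowers signal.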
ELG1 DNA repair: blocks ELG1-dependent DNA repair in HEK293T cells | Potency, µM (top dose mostly 46.1 µM), without a hit: top-dose activity change, negative = inhibition, usual class: inhibitors | hit rate 2.3% among 330,000 | AID 504467 | HEK293T ELG1-luciferase reporter, luminescence, 16 h; DNA damage induced by 5-fluorouridine; further: potency means the concentration at half of the fitted maximal effect; nearly all actives have a fitted effect of over 55% in size
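HEK293T cells expressing luciferase-tagged ELG1 (2,000/well) received 5-Fluorouridine plus compound or DMSO for 16 hr at 37 °C. Luciferase was read by ONE-Glo luminescence after 30 min at room temperature.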
DT40 TDP1 no CPT: qHTS for Inhibitors of human tyrosyl-DNA phosphodiesterase 1 (TDP1): qHTS in cells in absence of CPT | DT40 Tdp1-/- hTDP1 cells, no CPT, ATP luminescence, 48 h | Potency, µM (doses to about 46.2 µM), for the others: top-dose activity change, negative = growth inhibition, most hits filed as inhibitors | hit rate 15% among 420,000; further: potency means the concentration at half of the fitted maximal effect; nearly all actives have a fitted effect of over 55% in size
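Chicken DT40 Tdp1-/- cells stably complemented with human TDP1 were seeded at 400 cells/well with DMSO in place of 20 nM camptothecin. After compound pinning, cells grew at least 48 hr at 37 °C; viability read by CellTiter-Glo luminescence.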
DT40 TDP1 CPT: DT40-hTDP1 cell growth loss with CPT. chicken DT40 Tdp1-/-;hTDP1 cells + 20 nM CPT, ATP luminescence, 48 h. Potency, µM (doses to about 46.2 µM), for inactives: at the highest dose activity change, negative = growth inhibition, most hits filed as inhibitors. hit rate 12% among 420,000; further: potency means the concentration at half of the fitted maximal effect; nearly all actives have a fitted effect of over 55% in size
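Chicken DT40 Tdp1-/- cells complemented with human TDP1, 400 cells/well, exposed to compounds plus 20 nM camptothecin for at least 48 h at 37 C; viability read as ATP content by CellTiter-Glo luminescence.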
Giardia killer: kills Giardia lamblia | Giardia lamblia trophozoite viability | activity change, % at 7.66 µM, hits read low | hit rate 0.15% among 340,000; in the data active means activity change below about -80%; inconclusive means between about -30% and that limit;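 further: parasites exposed to compound for two days anaerobically before the ATP read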
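ATP-content bioluminescence gauges trophozoite survival. Cells (100/well) receive compound and incubate anaerobically for 48 hrs at 37 deg C; detection reagent follows for 15-30 min at room temperature.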
IL1B secr inh: inhibitors of inflammasome signaling (IL-1 beta secretion); hit rate 4.7% among 360,000; THP-1 LPS/ATP IL-1B secretion, AlphaLISA, 16 h; active compounds read low; AID 743279; activity change, % at 57.5 µM; in the data active means activity change below about -50%; inconclusive means mostly about -30% to -49%
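Secreted IL-1B measured by AlphaLISA bead assay after 16 h compound exposure of THP-1 cells; compounds (final up to 57.5 uM) added 1 h before LPS (250 ng/mL) and ATP (1.25 mM) stimulation; lower signal means less secretion.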
The depositor's hits bear a star; ? = inconclusive; . = not tested or not shown; [ ] = another dose, or the depositor's remark. An excerpt weighted towards active compounds, which were near 19% of everything screened. Unless noted, the call rests on the fitted dose curve; in most records, active means well fitted curve in the direction sought with a large enough effect; inconclusive means small, poorly fitted or top-dose-only effect, or another doubt; inactive means no such curve, though single readings can be large; an effect the other way counts as inactive or inconclusive. On the % scale 0 is the no-effect control and ±100 the full control effect.

SMILES	TDP1 block	ELG1 DNA repair	DT40 TDP1 no CPT	DT40 TDP1 CPT	Giardia killer	IL1B secr inh
Cc1[nH]n(-c2ccccc2)c(=O)c1N=Nc1cccc(Cl)c1	.	?	?	-25.0%	6.2	13.8
CCc1nc(SCC(=O)NCc2ccc(F)cc2)c2c(=O)n(C)c(=O)n(C)c2n1	6.5%	12.2%	-5.0%	-2.5%	-18.0	15.4
C[C@H](NC(=O)c1nc[nH]c1C(=O)N[C@@H](Cc1ccccc1)C(=O)OC(C)(C)C)C(=O)OCc1ccccc1	.	4.9%	18.4µM*	?	10.2	27.6
CC(C)(C)c1ccc(Cn2cnc(-c3ccc([N+](=O)[O-])cc3)c2)cc1	8.1%	?	23.1µM*	23.1µM*	2.2	?
CC(C)OCCCNC(=S)NNC(=O)c1ccc(Cl)c(Cl)c1	1.2%	18.9%	13.2%	8.6%	5.7	37.2
CCOC(=O)N1CCN(C(=O)C2CCCN(c3ncnc4c3nc3n4CCCCC3)C2)CC1 (centres undefined)	5.8%	?	?	?	-6.7	10.3
COc1cccc(C=Cc2nccc3ccccc23)c1OC	.	.	16.4µM*	?	.	-57.7*
Cn1c(=O)[nH]c(=O)c2c1nc(NCCO)n2CC(O)COc1ccccc1 (centres undefined)	4.0%[12.3 µM]	.	-19.9%	-11.7%	.	.
Cc1ccc(S(=O)(=O)N2CCCCC2)cc1NS(=O)(=O)c1ccc(Cl)c(C(=O)O)c1	-7.1%	14.6%	0.9%	5.4%	2.8	9.4
Cc1ccc(S(=O)(=O)c2ccc(Cl)cc2)cc1S(=O)(=O)N1CCN(C)CC1	0.0%	-12.3%	?	14.1µM*	-14.9	2.7
Cc1c(C#N)c(O)n(CCO)c(=O)c1N=Nc1ccc(S(N)(=O)=O)cc1	3.7%	-11.3%	9.4%	-29.0%	-8.7	7.2
CC(C)(C)OC(=O)NCCCCCc1cn([C@@H](CO)C(=O)NCCCCCCCCCCC(=O)N2CCN(C(=O)OC(C)(C)C)CC2)nn1	3.6%	3.16µM*	2.31µM*	2.59µM*	9.0	0.0
Cc1ccc2occ(-c3cc(-c4ccccc4)nc4c3COc3ccccc3-4)c(=O)c2c1	3.2%	.	?	-28.1%	.	.
Cc1ccc(S(=O)(=O)N2CCOCC2)cc1C(=O)Nc1nc(-c2cccnc2)cs1	3.3%	11.6µM*	?	-19.3%	-16.0	7.0
CN1CCCC(OC(=O)c2ccc(C(C)(C)C)cc2)C1 (centres undefined)	.	?	-16.6%	-11.5%	-19.6	14.8
Cc1cccc(C)c1OCCn1c(C2CC(=O)N(c3cccc(Cl)c3)C2)nc2ccccc21 (centres undefined)	-5.1%	.	13µM*	16.4µM*	.	.
CCN(C(=O)C1CCN(S(=O)(=O)c2cc(Br)cc3c2N(C(C)=O)CC3)CC1)c1cccc(C)c1	1.8%	.	23.1µM*	?	.	.
O=C1COc2ccc(S(=O)(=O)N3CCc4ccccc43)cc2N1	5.6%	20.7%	-1.1%	?	-18.0	2.2
CCC(C)NC(=O)c1cc(Sc2cccc(Cl)c2)nc2ccccc12 (centres undefined)	5.2%	.	14.6µM*	16.4µM*	.	.
CCc1ccc(-c2nc3c(=O)n(C)c(=O)nc-3n(CC)n2)cc1	2.1%	.	2.82µM*	2.82µM*	-90.7*	.
CCN1CCN(Cc2ccc(NC(=O)c3ccc(C)c(NC(=O)C[C@@H]4NC(=O)[C@H](Cc5ccccc5)NC4=O)c3)cc2C(F)(F)F)CC1	10.0%	11.9%	0.0%	4.6%	4.8	63.6
CN=c1sc2c(n1C)C(=O)c1ccccc1C2=O	.	.	5.8µM*	4.11µM*	?	?
Oc1c(N=Nc2ccccn2)ccc2ccccc12	15.5%	?	1.64µM*	1.46µM*	-21.3	-53.8*
COC(c1ccc(Cl)cc1)(c1ccc(Cl)cc1)C(Oc1nc(C)cc(C)n1)C(=O)O (centres undefined)	.	19.3%	14.6µM*	?	28.3	36.3
Cc1ccc2nc(-c3ccc(O)cc3)c(Nc3ccc(Cl)cc3)n2c1	3.6%	.	?	?	.	.
SMILES	TDP1 block	ELG1 DNA repair	DT40 TDP1 no CPT	DT40 TDP1 CPT	Giardia killer	IL1B secr inh
CC(=O)Nc1cccc(C(=O)NC2CCCc3c2cnn3-c2ccc(C(C)(C)C)cc2)c1 (centres undefined)	3.8%	8.2µM*	?	?	-19.2	56.6
CN1CCN(NC(=O)c2ccc(COc3ccccc3Br)o2)CC1	2.7%	?	?	?	25.0	-8.9
N#CC(Cc1cccs1)c1nc2ccccc2[nH]1 (centres undefined)	.	.	-4.7%	4.5%	.	0.0
CCCN1Cc2cccc(C(=O)Nc3ccc(CN4CCCC4)cc3)c2C1=O	-2.6%	16.1%	23.1µM*	-3.2%	30.4	-56.0*
Oc1ccc(Br)cc1CNc1cccc2cccnc12	.	?	25.9µM*	?	0.0	-9.7
CCN(CC)CCNC(=O)CN1C(=O)CSc2ccc(S(=O)(=O)N3CCOCC3)cc21	2.6%	.	10.0%	-0.8%	.	9.5
C/C=C/C1=CC2=CC(=O)C(C)(OC(=O)c3c(C)cc(O)cc3O)C(=O)C2=CO1 (centres undefined)	-6.9%	.	.	.	.	.
COc1ccc(-n2nnnc2-c2ccccc2)cc1	-2.5%	?	2.91µM*	3.66µM*	-3.6	38.7
NC(=O)COc1ccc(C(=O)/C=C2/C(=O)Nc3ccccc32)cc1	.	-2.9%	2.91µM*	7.31µM*	-7.9	-100.5*
CCCCOC(=O)C(C#N)c1nc2ccccc2nc1N1CCOCC1 (centres undefined)	9.5%	20.6µM*	?	?	3.8	?
COc1ccccc1NS(=O)(=O)c1cc(NC(=O)Nc2ccccc2)ccc1N1CCCCC1	0.0%	?	18.4µM*	18.4µM*	1.7	12.4
COc1ccc(N=Cc2c(O)c3ccccc3n2C(C)=O)cc1	.	?	20.6µM*	?	-9.4	0.0
c1ccc2c(c1)OCCOCCOCCOCCOCCOc1ccccc1OCCOCCOCCO2	2.5%	?	14.6µM*	8.2µM*	15.6	-73.2*
COc1ccc(-c2nc3ccc(C)cn3c2CC(C)(C)C)cc1OC	.	.	20.6µM*	18.4µM*	.	-12.2
COc1cc(OC)cc(C(=O)NCC2CCCN(Cc3ccc(SC)cc3)C2)c1 (centres undefined)	.	-10.6%	16.4µM*	?	8.0	?
COc1cc(NC(=O)c2noc3c2CCc2ccccc2-3)cc(OC)c1OC	0.9%	.	16.4µM*	7.31µM*	.	.
COc1cc(/C=N/NC(=S)NC(C)C)ccc1OCC(=O)Nc1c(C)cc(C)cc1C	0.6%	?	7.31µM*	7.31µM*	12.7	28.2
Cc1ccc(-c2nc3ccc([N+](=O)[O-])cc3[nH]2)cc1	-2.5%	?	20.6µM*	?	-15.0	-15.4
Cn1cccc1/C=N/n1c(-c2ccccc2)n[nH]c1=S	7.3%	1.0%	-4.7%	-7.0%	23.8	0.0
Cc1ccc(Nc2nc(NCc3ccco3)nc3nccnc23)cc1C	-2.9%	.	?	?	22.7	.
COCCN1C(=O)c2[nH]nc(-c3ccccc3O)c2C1c1ccc(OC)cc1 (centres undefined)	4.2%	0.0%	-19.8%	-3.8%	-0.6	-24.4
